Bioassay records: PubChem BioAssay, several laboratories
BJeLR lethal = BJeLR cell viability loss; BJeLR (HRASV12) viability, CellTiter-Glo ATP luminescence, 48 h; inhibition, % (concentration not given with the values); hit rate 0.17% among 300,000; in the data active = inhibition above about 50%
VHR inh abs = blocks human VHR1 dual specificity phosphatase; recombinant VHR phosphatase, pNPP absorbance; inhibition, % at 13.3 µM; hit rate 0.52% among 290,000; in the data active = inhibition above about 50%
Target sequence (P51452 whole entry, looked up): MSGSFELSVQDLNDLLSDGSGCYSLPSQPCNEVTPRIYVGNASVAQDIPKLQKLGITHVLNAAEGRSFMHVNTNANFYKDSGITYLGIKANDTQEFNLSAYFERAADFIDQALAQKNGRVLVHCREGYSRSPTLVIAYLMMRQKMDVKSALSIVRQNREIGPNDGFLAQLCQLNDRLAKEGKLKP
CCHF vOTU inh-1 = blocks the CCHF virus ovarian tumor domain protease. CCHFV vOTU protease, Pep-AMC fluorescence. hit rate 0.55% among 370,000. inhibition, % at 11.5 µM; also: 0% = vehicle wells with enzyme and 100% = no enzyme wells
MazF activator = activators of E. coli MazEF toxin-antitoxin RNase; P0AE70; FAM/BHQ RNA-DNA oligo cleavage fluorescence, 5 h; activation, % at 20 µM; hit rate 0.32% among 350,000; in the data active = activation above about 50%
Target sequence (P0AE70 whole entry, looked up): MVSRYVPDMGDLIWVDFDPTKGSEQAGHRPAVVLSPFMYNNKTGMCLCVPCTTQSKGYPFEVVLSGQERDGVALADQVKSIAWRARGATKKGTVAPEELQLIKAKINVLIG
SARS 3CLpro inh = SARS-CoV 3CLpro protease inhibition. P0C6X7. recombinant SARS-CoV 3CLpro, quenched FRET peptide cleavage. inhibition, % at 6 µM. hit rate 0.14% among 290,000. AID 1706; in the data active = inhibition above about 12%
CCHF vOTU inh-2 = CCHFV vOTU protease inhibition, confirmation | shares compounds with CCHF vOTU inh-1 | Recombinant CCHFV vOTU, Pep-AMC fluorescence | inhibition, % at 11.5 µM | hit rate 17% among 1,900 | AID 686976
Numbers without * were called inactive; / = not tested or not shown. The list is not random: actives were taken first. Their share in the collection is about 1.4%. Rule as the data show it, unless noted: active = inhibition above about 30%; inactive = the rest.

SMILES	BJeLR lethal	VHR inh abs	CCHF vOTU inh-1	MazF activator	SARS 3CLpro inh	CCHF vOTU inh-2
N#Cc1c(N)n[nH]c1-c1cc2c([nH]1)CCCC2	3	18	2	4	5	/
O=C(CCn1c(=S)oc2ccccc21)NC1CCCCCCC1	-2	-16	32*	-2	1	-13
CCOc1ccc(CCN2C(=O)C(=O)N([C@@H](CC(C)C)CN3CCC[C@H]3CN3C(=O)C(=O)NC[C@@H]3CC(C)C)C[C@@H]2Cc2ccc(O)cc2)cc1	/	/	22	/	/	/
CCCn1c(SCC(=O)Nc2ccc(Cl)cn2)nnc1C1CC1	-9	29	34*	-3	2	3
CCCCCN1CCCCC(NC(=O)c2ccc(C)cc2)C1=O (stereo not drawn)	/	/	2	/	/	/
O=C1C2CCCN2C(c2cccs2)N1c1ccc(Cl)cc1 (stereo not drawn)	-5	-6	31*	0	-6	-11
O=C(Nc1cccc([N+](=O)[O-])c1)NC1CCCCN(Cc2ccc(Cl)cc2)C1=O (stereo not drawn)	/	/	4	/	/	/
CCn1nc(NS(=O)(=O)c2ccccc2[N+](=O)[O-])c2cc3cccc(C)c3nc21	9	23	32*	6	7	5
Cc1ccc([C@H]2C[C@@H](O)[C@H](n3cc(-c4ccc(F)cc4)nn3)CN2C(=O)C2CCCCC2)cc1	/	/	31*	7	/	4
Cc1ccccc1NC(=O)OCCCN1C(=O)CCC12CCC(C)CC2 (stereo not drawn)	/	/	6	/	/	/
COc1ccc(OC)c(/C=N/Nc2nncn2/N=C/c2cc(OC)ccc2OC)c1	3	-8	32*	15	2	-15
C[C@@H]1C[C@H]2[C@@H](C)C(=O)N3[C@H](c4ccccc4)[C@H](C)C[C@H]3[C@@H](C)C(=O)N2[C@@H]1c1ccccc1	/	/	6	/	/	/
CC1(C)CC(=O)C(C(c2cccc([N+](=O)[O-])c2)C2C(=O)CC(C)(C)CC2=O)C(=O)C1	10	-8	15	-1	4	/
Cc1nc2c([nH]1)C1(CCN(Cc3ccccc3)CC1)C(C#N)=C(N)O2	/	-10	40*	18	-6	-24
O=C(O)CSc1cc(NS(=O)(=O)c2cccc([N+](=O)[O-])c2)c2ccccc2c1O	-8	69	108*	-32	3	99*
CC(C)N1CCCCC(NC(=O)c2cccs2)C1=O (stereo not drawn)	/	/	10	/	/	/
CC(C)C[C@H](NC(=O)c1nc[nH]c1C(=O)NCC(=O)OC(C)(C)C)C(=O)OCc1ccccc1	1	-12	31*	9	/	19
CC1(C)CC(=O)C(C=Nc2ccc(N)cc2)=C(O)C1	4	22	63*	5	4	-8
COc1ccc(OC)c(CN2C(=O)CN(S(C)(=O)=O)CC2(C)c2nnnn2C2CCCC2)c1 (stereo not drawn)	/	/	-6	/	/	/
O=C(O)c1cc(N2N=C(C(F)(F)F)/C(=C/C=C/c3ccco3)C2=O)ccc1Cl	/	48	63*	-27	6	44*
O=C(/C=C(\Nc1ccc(F)cc1)c1ccccc1)c1ccccc1	/	/	-6	/	/	/
O=C(CSc1nnc(-c2ccccn2)n1-c1ccccc1)Nc1ccc(OCc2ccccc2)cc1	/	/	19	/	/	/
CC(NC(=O)CN1CCN(c2ncccn2)CC1)c1ccc(F)cc1 (stereo not drawn)	0	22	3	-8	1	/
COc1cccc(OCc2cc(C(=O)N(C)C3CC(C)(C)NC(C)(C)C3)no2)c1	-6	24	-6	-5	4	/
CC(C)(C)C(=O)NC1CCCCN(Cc2ccc(Cl)cc2)C1=O (stereo not drawn)	/	/	2	/	/	/
SMILES	BJeLR lethal	VHR inh abs	CCHF vOTU inh-1	MazF activator	SARS 3CLpro inh	CCHF vOTU inh-2
C=CC[C@H](CC(=O)N(CCO)Cc1ccccc1)C(=O)N[C@@H](COC(=O)[C@@H](CC=C)CC(=O)OC(C)(C)C)Cc1c[nH]c2ccccc12	/	/	33*	-1	/	2
C=CCN1C(=O)[C@@H](CC(=O)N2CCOCC2)[C@]2(C(=O)OC)CCCCC=C12	/	/	0	/	/	/
CC(=O)[C@@H]1[C@@H]2C(=O)N(c3ccc(F)c(Cl)c3)C(=O)[C@@H]2C2c3ccccc3C=CN21 (stereo partly drawn)	1	36	95*	/	1	75*
CC(=O)Nc1ccc(S(=O)(=O)Nc2ccccc2C(=O)N2CCCC2)cc1	13	3	30*	8	-3	-6
O=C(Nc1ccccc1C(=O)O)c1cccc(NC(=O)c2ccc(Br)o2)c1	-9	5	30*	-11	6	2
C[C@@H]1CCN(C2CC2)S(=O)(=O)c2c(cccc2N2CCC[C@@H]2CO)O1	/	/	-4	/	/	/
O=C1CC(C(=O)Nc2ccc(F)cc2)S/C(=N\N=C\c2ccco2)N1 (stereo not drawn)	18	15	35*	-3	-5	-10
CCc1nc2c(OCCC3CCCCC3)cccn2c1N(C)C(=O)c1ccc(C)cc1	/	/	37*	/	/	6
CN(Cc1ccc2c(c1)CCCN2C)C(=O)[C@H]1O[C@@H](n2ccc(=O)[nH]c2=O)[C@H](O)[C@@H]1O	/	/	1	/	/	/
COCCCOc1cc(NCc2ccccc2)c2ncn(C(C)C)c2c1	/	/	7	10	/	/
COc1ccccc1C(C(=O)NC1CCCCC1)N(C(=O)c1csnn1)C1CC1 (stereo not drawn)	7	12	-9	3	-1	/
CCOc1cc2c(C#N)c(N3CCCCC3)nc(N)c2c(N)n1	-18	24	-3	34	-9	/
C=CCN1C(=O)c2ccc(C(=O)OCC(=O)Nc3ccccc3OC)cc2C1=O	/	/	32*	3	/	-23
CCOC(=O)/C(C#N)=C1/C=CN(Cc2ccccc2)C=N1	7	25	30*	3	3	-1
COc1ccc(C(C)=O)c2c(O)cccc12	-16	0	31*	0	0	-17
CCCCCCCCN1C(=O)[C@@H](CC(=O)NCc2cccc3ccccc23)C[C@@]2(C(=O)OC)C1=C[C@H](C(C)C)O[C@@H]2C1CC1	/	/	3	/	/	/
Cc1ccc(S(=O)(=O)/N=C2\C=C(Nc3cccc(C(=O)O)c3)C(=O)c3ccccc32)c(C)c1	30	20	114*	0	8	112*
COC1=CC(=O)c2nc(Cl)ccc2C1=O	/	/	113*	/	/	100*
CCOC(=O)c1ccc(NC(=O)c2nc[nH]c2C(=O)N[C@@H](CC(C)C)C(=O)OC(C)(C)C)cc1	5	-1	-3	3	/	/
N#CCCN(C(=O)COC(=O)CCNS(=O)(=O)c1ccccc1)c1ccccc1	/	/	58*	-2	/	3
CCN1C(=O)CC(N2CCN(c3ccc(Cl)cc3)CC2)C1=O (stereo not drawn)	10	12	0	5	-1	/
CCCCNC(=O)C[C@H]1C(=O)N(CCCOC)C2=CCCCC[C@]21C(=O)OC	/	/	0	/	/	/
